The record followed here is PubChem BioAssay (NCATS).

Where “and” joins values, the source holds several entries; their conditions need not be identical. Equal entries are not always repeated. A number with no mark means an inactive call. Inconclusive results are not listed. Calls of active or inactive are those of the source. Unless noted, calls come from the whole dose curve; as a rule, active = well fitted curve in the direction sought with a large enough effect; inconclusive = small, poorly fitted or top-dose-only effect, or another doubt; inactive = no such curve, though single readings can be large; an effect the other way counts as inactive or inconclusive.

Assay [1] can be described thus: qHTS assay for small molecule agonists of the antioxidant response element (ARE) signaling pathway measured by Nrf2-dependant transcriptional activity (AID 720636; active = well fitted curve in the direction sought with a large enough effect in the repeat runs; an effect the other way counts as inactive or inconclusive; note: % of control where 0% means no effect). In short, it runs like this: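 Quantitative HTS format in HepG2 cells stably expressing an ARE-luciferase reporter; 16 hr compound treatment at 37 C, luciferase signal detected with ONE-Glo.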
In general terms: qHTS replaces the single test concentration by a dilution series.

Assay [2] can be described thus: qHTS assay for small molecule antagonists of the retinoid-related orphan receptor gamma (ROR-gamma) signaling pathway - cell viability counter screen (AID 720652; active = well fitted curve in the direction sought with a large enough effect in the repeat runs; an effect the other way counts as inactive or inconclusive;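 note: CHO reporter cells with doxycycline-induced ROR-gamma expression; series mostly up to about 92 µM; compound exposure lasted 16 hr before ATP read; % is set by controls: 0 for no effect and ±100 for the full control effect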). In short, it runs like this:
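Cytotoxicity counter screen: intracellular ATP (CellTiter-Glo luminescence) measured in the doxycycline-induced CHO RORE-luciferase reporter line after 16 hr compound exposure at 37 C, 5% CO2.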

Assay [3] is described as follows: qHTS assay for small molecule agonists of the antioxidant response element (ARE) signaling pathway measured by Nrf2-dependant transcriptional activity - cell viability counter screen (AID 720653; active = well fitted curve in the direction sought with a large enough effect in the repeat runs; an effect the other way counts as inactive or inconclusive; note: % is set by controls: 0 for no effect and ±100 for the full control effect). The settings on record: ARE-bla HepG2 viability, CellTiter-Glo ATP luminescence, 16 h; max response: stronger effect = lower value. In short, it runs like this:
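ARE-bla HepG2 cells (2,000/well) rested 5 hrs at 37C/5% CO2, then exposed to compounds in DMSO for 16 hrs. Viability was read in the same wells as intracellular ATP by luminescence, 30 min at room temperature after reagent addition.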

Assay [4] is described as follows: qHTS Assay for Identifying Gametocytocidal Compounds (AID 743244).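 Note: % is set by controls: 0 for no effect and ±100 for the full control effect; actives lower the fluorescent signal which means gametocytes are killed.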 The settings on record: P. falciparum 3D7 stage III-V gametocytes, alamarBlue, 72 h; max response: stronger effect = lower value. In short, it runs like this: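 Compounds are pinned into medium, gametocytes (stage III–V, 3D7, 20,000 cells/well) added, and plates held 72 h at 37 °C in 5% CO2. AlamarBlue follows for 24 h before fluorescence reading.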

A short description of assay [5]: qHTS assay for cell viability of HEK293 cells (AID 743288). For max response: % is set by controls: 0 for no effect and ±100 for the full control effect. Note: nearly all actives have a fitted effect of over 50% in size. Note: potency is the fitted concentration of half-maximal effect. To be noted: ATP luminescence (CellTiter-Glo), 18 h; max response: stronger effect = lower value. A digest of the protocol: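 Readout is luciferase-coupled ATP content (CellTiter-Glo luminescence, 30 min room temperature) as a measure of metabolically competent cells. Parental HEK293 cells were plated 5 h or more before compound addition, then treated 18 h at 37 C.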

Assay [6] can be described thus: qHTS assay for cell viability of the p53RE-bla HCT-116 cell line (AID 743292). Note: % is set by controls: 0 for no effect and ±100 for the full control effect; nearly all actives have a fitted effect of over 55% in size. A digest of the protocol: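 Viability of compound-treated p53RE-bla HCT-116 cells is taken from ATP-dependent luciferase luminescence. Treatment lasts 16 h at 37 C after a 5 h settling period; detection follows 30 min at room temperature.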
A short description of assay [7]: qHTS assay for measurement of the activity of small molecule inhibitors on Zika virus induced Caspase-3 activity in human iPSC derived neural progenitor cells (hNPCs) (AID 1224857). Note: % of control where 0% means no effect; nearly all actives have a fitted effect of over 65% in size. A digest of the protocol:
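Pretreat hNPCs with compound 1 h; infect ZIKV 2 FFU/cell; 6 h 37 C, 5% CO2; Caspase-Glo 3/7, 30 min RT; luminescence; normalize to no-virus and virus-only wells.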

Assay [8] in a line: qHTS assay for measurement of the activity of small molecule inhibitors on Zika virus induced Caspase-3 activity in human astrocytoma cells (AID 1224859).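 Note: plate controls were ZIKV-infected untreated cells for no effect and uninfected cells for full effect.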 In short, it runs like this:
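Human SNB-19 astrocytoma cells in RPMI 1640 with 10% FBS receive compound one hour ahead of Zika virus at 2 FFU/cell. After 6 h infection, caspase-3/7 activity is detected by Caspase-Glo luminescence.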

Assay [9] can be described thus: qHTS assay to identify small molecule inhibitors of chordoma cells - UCH-1 (AID 1259355). Note: nearly all actives have a fitted effect of over 55% in size. Note: potency is the fitted concentration of half-maximal effect; series mostly up to about 46 µM. A digest of the protocol: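 A 48hr growth-inhibition format: each drug tested at 15 concentrations together with added auranofin, camptothecin, doxorubicin, rubitecan and topotecan, with cell viability quantified as CellTiter-Glo luminescence.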
Assay [10] in a line: qHTS assay to identify small molecule inhibitors of chordoma cells - UCH-2 (AID 1259356). Note: series mostly up to about 46 µM; % is set by controls: 0 for no effect and ±100 for the full control effect.
For assay [11], the target named is T1, Hexokinase-4 (Homo sapiens) + Glucokinase regulatory protein (Homo sapiens) (UniProt P35557+Q14397). Put plainly: qHTS assay for inhibitors of recombinant human GCK-GKRP interaction: Diaphorase-coupled assay (AID 743205). In short, it runs like this:
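A kinetic fluorescence read (Ex 525/Em 590 nm, every minute for 30 minutes) tracked resorufin from a G6PDH-diaphorase coupled GCK reaction. It contained 10 nM GST-GCK, 10 nM FLAG-GKRP, 5 mM glucose, 0.4 mM ATP in Hepes pH 7.6. Normalized to with/without-enzyme DMSO controls.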

For assay [12], the target named is T1, Hexokinase-4 (Homo sapiens) + Glucokinase regulatory protein (Homo sapiens). Briefly: qHTS assay for inhibitors of recombinant human GCK-GKRP interaction: ADP-Glo assay (AID 743206).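 Note: plate controls were DMSO plus enzyme for no effect and no enzyme for full effect.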 In short, it runs like this:
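Pin-transferred compounds meet a 15 nM GST-GCK/15 nM FLAG-GKRP/2 uM S6P mix (dispense concentrations). ATP is then added to 0.4 mM final with 5 mM glucose, and the reaction runs 60 min at room temperature. ADP is quantified luminescently.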

For assay [13] the target is unchanged. Briefly: qHTS assay for inhibitors of recombinant human GCK-GKRP interaction: HTRF assay (AID 743207).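 Note: 0% = DMSO with GCK present and -100% = DMSO wells lacking GCK.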 In short, it runs like this: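 After 60 min equilibration at room temperature with anti-FLAG XL665 and anti-GST antibodies, FRET ratio (665/615 nm, excitation 320 nm) was read. Proteins: GST-GCK and FLAG-GKRP, each 5 nM, plus 2 uM S6P, pH 7.1 buffer; GCK-free wells define minimum signal.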

T1 sequence (P35557 whole entry, looked up): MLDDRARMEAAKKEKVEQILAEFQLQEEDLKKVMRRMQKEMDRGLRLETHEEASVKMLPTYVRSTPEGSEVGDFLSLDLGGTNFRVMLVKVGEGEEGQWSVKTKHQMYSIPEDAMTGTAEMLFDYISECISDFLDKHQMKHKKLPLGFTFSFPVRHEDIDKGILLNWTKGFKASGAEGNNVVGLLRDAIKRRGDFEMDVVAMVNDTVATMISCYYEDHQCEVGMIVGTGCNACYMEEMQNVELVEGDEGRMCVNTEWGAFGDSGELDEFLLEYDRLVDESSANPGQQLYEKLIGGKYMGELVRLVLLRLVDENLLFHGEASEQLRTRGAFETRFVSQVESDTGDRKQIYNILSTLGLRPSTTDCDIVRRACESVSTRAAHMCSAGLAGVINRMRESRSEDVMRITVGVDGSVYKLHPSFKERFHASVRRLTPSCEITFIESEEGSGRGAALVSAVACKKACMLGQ
T1 sequence (Q14397 whole entry, looked up): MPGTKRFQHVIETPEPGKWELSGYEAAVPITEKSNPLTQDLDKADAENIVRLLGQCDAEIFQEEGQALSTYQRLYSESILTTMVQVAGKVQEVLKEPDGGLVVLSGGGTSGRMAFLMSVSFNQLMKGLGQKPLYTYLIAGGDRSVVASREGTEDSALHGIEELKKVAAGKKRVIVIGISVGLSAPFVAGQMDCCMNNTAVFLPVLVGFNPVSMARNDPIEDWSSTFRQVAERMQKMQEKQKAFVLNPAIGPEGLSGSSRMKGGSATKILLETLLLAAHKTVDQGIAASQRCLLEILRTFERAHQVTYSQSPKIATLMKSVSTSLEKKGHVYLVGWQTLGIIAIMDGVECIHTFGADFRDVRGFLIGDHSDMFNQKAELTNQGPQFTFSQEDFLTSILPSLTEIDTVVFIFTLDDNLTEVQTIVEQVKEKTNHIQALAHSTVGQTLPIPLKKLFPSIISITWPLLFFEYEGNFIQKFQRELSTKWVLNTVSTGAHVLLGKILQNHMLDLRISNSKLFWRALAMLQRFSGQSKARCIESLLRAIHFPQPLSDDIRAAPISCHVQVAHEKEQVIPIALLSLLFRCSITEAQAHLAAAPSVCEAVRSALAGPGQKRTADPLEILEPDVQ

On to `COc1cc(Cc2cnc(N)nc2N)cc(OC)c1OC`, for which the outcome in assay [1], in [2], in [6], in [7] and in [8] was inactive. In addition, the max response in [3] is 0.934%; in [4], 1.83% and 3.42%; in assay [5] it was -2.08%. Also, the Potency result in [9] and in assay [10] was “inactive” each time.

`CN(C)CCCN1c2ccccc2Sc2ccccc21`: the outcome in assay [11], in [12], in assay [7] and in [8] was inactive. Moreover, the Potency result in [13], in [9] and in assay [10] was “inactive” throughout.

Consider `CN(C)CC[C@@H](c1ccc(Br)cc1)c1ccccn1`, for which the outcome in assay [11], in [12], in assay [7] and in assay [8] was inactive. The Potency result in assay [13], in [9] and in assay [10] was “inactive” throughout. In addition, the max response in assay [4] was -2.43% and 14.2%.

Regarding `CCCCNc1c(C(=O)OCC)c(C)nc2c1cnn2CC`, the result in [11], in assay [12], in [7] and in assay [8] was inactive. In addition, the Potency result in assay [13], in assay [9] and in assay [10] was “inactive” in each case. The max response in assay [4] was -2.63% and 24%.

As to `CC(C)[N+](C)(CCOC(=O)C1c2ccccc2Oc2ccccc21)C(C)C`, the result in assay [11], in assay [12], in [7] and in [8] was inactive. The Potency result in assay [13], in [9] and in [10] was “inactive” throughout. Further, the max response in assay [4] is -5.05% and 11.3%.

On to `COC(=O)[C@H]1[C@H]2C[C@@H]3c4[nH]c5cc(OC)ccc5c4CCN3C[C@H]2C[C@@H](OC(=O)c2cc(OC)c(OC)c(OC)c2)[C@@H]1OC`, for which the call in assay [1], in assay [11], in assay [12], in assay [6], in assay [7] and in [8] was inactive. For the same compound, in [3], the max response was -16.7% and -9.72%. Besides, the Potency result in assay [13], in [9] and in [10] was “inactive” throughout. In addition, the Potency in [5] was 39.8 µM (active).

Regarding `Cc1ccc(=O)n(-c2ccccc2)c1`, the outcome in [11], in assay [12], in [7] and in assay [8] was inactive. In addition, the Potency result in assay [13], in [9] and in [10] was “inactive” throughout. For the same compound, in [4], the max response was 6.86% and 22.4%.

As for `NC(N)=N/N=C/c1c(Cl)cccc1Cl`, the outcome in assay [11], in assay [12], in assay [7] and in [8] was inactive. Besides, the Potency entry in assay [13], in assay [9] and in assay [10] was “inactive” in each case.

With `C[C@]12CC[C@@H]3c4ccc(O)cc4C[C@@H](CCCCCCCCCS(=O)CCCC(F)(F)C(F)(F)F)[C@H]3[C@@H]1CC[C@@H]2O` (some centres not stated), the outcome in assay [11], in [12], in assay [7] and in assay [8] was inactive. For the same compound, the Potency entry in assay [9] and in assay [10] was “inactive” in each case.

For `OCCN1CCN(CC/C=C2/c3ccccc3Sc3ccc(C(F)(F)F)cc32)CC1`, the outcome in assay [11], in assay [12], in assay [7] and in [8] was inactive. In addition, the Potency result in [13], in [9] and in [10] was “inactive” throughout.

With `CN(C)C/C=C(/c1ccc(Br)cc1)c1cccnc1`, the result in assay [11], in assay [12], in [7] and in [8] was inactive. Also, the Potency entry in [13], in [9] and in assay [10] was “inactive” each time. In assay [4], the max response was -5.39% and -10%.

Regarding `Cc1scc2c1N(C(=O)CN1CCN(C)CC1)c1ccccc1NC2=O`, the result in [11], in assay [12], in assay [7] and in assay [8] was inactive. For the same compound, the Potency result in assay [13], in assay [9] and in assay [10] was “inactive” each time. Besides, in [4], the max response is 11.1% and 13%.

With `CC(C)(Oc1ccc(CCNC(=O)c2ccc(Cl)cc2)cc1)C(=O)O`, the call in assay [1], in assay [11], in [12], in assay [6], in assay [7] and in assay [8] was inactive. The max response in [3] is -11.9%; in assay [4], 5.91% and 17.9%; in assay [5], -0.154%. The Potency result in [13], in [9] and in [10] was “inactive” in each case.

As for `CCN(CC)CCNC(=O)c1ccc(NC(C)=O)cc1`, the outcome in assay [11], in [12], in [7] and in [8] was inactive. Besides, the Potency result in assay [13], in [9] and in assay [10] was “inactive” throughout. Besides, the max response in [4] was 11.5% and -3.43%.

On to `C#CCN(C)CCCOc1ccc(Cl)cc1Cl`, for which the outcome in [11], in assay [12], in assay [7] and in assay [8] was inactive. Further, the Potency entry in assay [13], in assay [9] and in assay [10] was “inactive” in each case. Also, the max response in assay [4] is -2.39% and 17.1%.

Regarding `CC(C)(C)c1ccc(C(=O)CCCN2CCC(OC(c3ccccc3)c3ccccc3)CC2)cc1`, the result in assay [11], in assay [12], in assay [7] and in [8] was inactive. Also, the Potency entry in assay [13] and in assay [10] was “inactive” each time. For the same compound, in assay [9], the Potency was 15.8 µM (active).

With `CC(=O)Nc1nnc(S(N)(=O)=O)s1`, the compound was called inactive in assay [1], in assay [11], in [12], in assay [6], in assay [7] and in assay [8]. The max response in [3] is 1.81%; in assay [4], 9.9% and 9.69%; in assay [5] it was -6.47%. For the same compound, the Potency entry in [13], in [9] and in assay [10] was “inactive” each time.

On to `CCCCCN(CCCCC)C(=O)C(CCC(=O)O)NC(=O)c1ccc(Cl)c(Cl)c1` (configuration not stated), for which the outcome in assay [11], in assay [12], in assay [7] and in [8] was inactive. The Potency entry in [13], in assay [9] and in [10] was “inactive” each time. Besides, the max response in assay [4] was 10.8% and 16.9%.

For the compound `CC(=O)OCC1=C(C(=O)O)N2C(=O)[C@@H](NC(=O)Cc3cccs3)[C@H]2SC1`, the result in assay [11], in [12], in assay [7] and in [8] was inactive. Moreover, the Potency result in [13], in assay [9] and in assay [10] was “inactive” in each case. Besides, the max response in assay [4] is 2.41% and 26.5%.

For the compound `CN(C)C(=O)Oc1cccc([N+](C)(C)C)c1`, the outcome in assay [11], in assay [12], in assay [7] and in [8] was inactive. For the same compound, the Potency result in [13], in [9] and in assay [10] was “inactive” throughout. In addition, the max response in assay [4] was 5.44% and 20.8%.
